# In the library only some 3.6% were active in any assay of this set; here they are far more common.
# mHTT-CaM PPI inh: disrupts binding of mutant huntingtin to calmodulin | AlphaScreen His-mHTT/GST-CaM binding, luminescence | inhibition, % at 15 µM | 190,000 compounds, 3.6% hits;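 further: 0% = both proteins with DMSO and 100% = one protein alone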
# Pf apPOL inh: Pf-apPOL DNA polymerase inhibition. AID 1794808. inhibition, % at 10 µM. 210,000 compounds, 0.25% hits. Recombinant Pf-apPOL, molecular beacon fluorescence, 1.5 h
# The depositor's hits bear a star; nt = not tested or not shown; ! = a repeat was not active. No stated cut-off is given here; in the data, active means inhibition above about 50%; inactive means the rest.
SMILES,mHTT-CaM PPI inh,Pf apPOL inh
CCOc1ccc(-c2nc3s/c(=C\c4cccc(OC)c4)c(=O)n3n2)cc1,0,5
CC(C)(C)c1ccc(C(=O)N2N=C(c3ccc([N+](=O)[O-])cc3)CC2(O)C(F)(F)F)cc1 (configuration not stated),41,1
Cc1cccc(NC(=O)COc2ccc(Cl)c(C)c2)n1,7,0
CCCCNc1cccc2c1S(=O)(=O)N[C@@H](CC(C)C)CO2,-2,-4
CN(C)c1nc(N)nc(CN(c2ccc(F)cc2)S(C)(=O)=O)n1,-3,nt
COc1ccc(CC(=O)N2CCc3cn(C)c4cccc(c34)C2)cc1,57*,-2
O=S1(=O)CCOC[C@H](c2ccccc2)N1Cc1ccc(Cl)cc1Cl,-7,-4
CC1C[N+](C)(CC(O)COc2ccc(C(C)(C)CC(C)(C)C)cc2)CC(C)O1 (configuration not stated),52*,-2
CC(=NS(=O)(=O)c1ccc(C)cc1)N1CCOCC1,-3,4
COc1cc(C=O)ccc1OCCOc1ccc([N+](=O)[O-])cc1Cl,0,-4
O=[N+]([O-])c1ccc(C=NC2=NN(c3ccccc3)CC2)cc1,59*,3
COc1cccc(-c2nnc3n2N=C(c2ccc(O)c(O)c2)CS3)c1,52*,-3
COc1cc2c(cc1OC)C(c1cc(OC)c(OC)c(OC)c1)N(C)CC2 (configuration not stated),-2,-7
Cc1[nH]nc(-c2ccc(C(F)(F)F)cc2)c1NC(=O)CC(C)C,14,-6
CC(C)CC(C(O)=C(C#N)c1nc2ccccc2[nH]1)N1C(=O)c2ccccc2C1=O (configuration not stated),92*,-4
Cc1cc(C(=O)N2CCC3(CC2)OCCO3)c2ccccc2n1,-6,-8
Fc1cc(F)c(C2SCCN2C(=S)NCCc2ccccc2)c(F)c1 (configuration not stated),59*,nt
COc1cc(C(CCN2CCOCC2)c2c(OC)cc(OC)c3c(C)cc(=O)oc23)cc(OC)c1OC (configuration not stated),28,-12
Cc1ccc(NC(=O)N2CCCC2c2cc(C(C)C)no2)cc1Cl (configuration not stated),-14,0
Oc1oc(-c2ccc(Br)cc2)nc1C=C1C=Nc2ccccc21,5,-4
Cc1ccccc1N1C(=O)NC(=O)/C(=C\c2cn(CC(=O)N3CCOCC3)c3ccccc23)C1=O,25,-11
O=C1CN(C(=O)c2ccc(Cl)cc2)C(c2ccc(F)cc2)c2cc(Br)ccc2N1 (configuration not stated),56*,-10
COc1ccc(C2CC(O)(c3ccccc3)Oc3c(C)ccc(C)c32)cc1 (configuration not stated),46,-6
COc1cc(/C=C2\C(=O)ON=C2C)ccc1OCc1ccccc1F,41,-4
Fc1ccc(-c2csc(Nc3ccc(Oc4ccccc4)cc3)n2)cc1,48,-2
SMILES,mHTT-CaM PPI inh,Pf apPOL inh
CC(C)CSc1sc(C(=O)O)c(-c2ccc(Cl)cc2)c1C#N,nt,2
CCOc1cc(/C=C2/C(=O)ON=C2C)ccc1OCc1ccccc1F,44,-1
Cc1ccn2c(-c3csc(Nc4ncccn4)n3)c(C)nc2c1,0,-3
Cc1nc2ccc(Cl)cc2s1,-3,-2
O=C(NC(Nc1ccc([N+](=O)[O-])cc1)C(Cl)(Cl)Cl)c1cccc([N+](=O)[O-])c1 (configuration not stated),98*,-1
COC1(c2ccc(Cl)cc2)OC(=O)c2ccccc21 (configuration not stated),-33,-2
Cn1cnc2cc(NCc3ccc(Br)cc3)ccc21,16,5
CCOc1ccc(-n2cc(C(=O)O)c3cc(OC)c(OC)cc3c2=O)cc1,-3,-4
COc1ccc(C2=NC3(CCN(C(C)C)CC3)NC(c3ccccc3O)C2)cc1 (configuration not stated),7,-5
CC(=O)N(C1=C(N2CCOCC2)C(=O)c2ccccc2C1=O)c1ccc(Cl)c(Cl)c1,96*,-8
O=C(O)C1CC(=O)N(C2CCCCCCC2)C1 (configuration not stated),-3,11
Fc1ccccc1-c1nc(-c2ccnc(N3CCCC3)c2)no1,-19,0
CCC(=O)N1CCc2c(c(-c3nc(-c4ccc(F)cc4)no3)nn2C)C1,-1,-5
Cc1cc2n(n1)CCCN2C(=O)CCC(=O)NCc1ccc(N(C)C)cc1,0,2
COc1ccc(/C=C/C(=O)Nc2c3c(nn2-c2cccc(Cl)c2)CSC3)cc1OC,35,-3
CCN1CCC2(CC1)N=C(c1ccc(C)c(C)c1)CC(c1cc(Cl)ccc1O)N2 (configuration not stated),15,-4
C[C@H]1[C@@H]2C[C@H]([C@H]3CCCCN31)[C@H](OC(=O)NCc1ccc(Cl)cc1)C2,53*,-8
CSc1cccc(NC(=O)N2CCc3c(c(-c4nc(C5CC5)no4)nn3C)C2)c1,52*,-6
O=C(C1CC2CCCN2C12C(=O)Nc1ccccc12)N1CCN(c2ccccc2)CC1 (configuration not stated),5,-1
CC(=O)NCC(=O)N(C)C(C(=O)Nc1ccc2c(c1)OCO2)c1ccccc1 (configuration not stated),5,-2
O=C1C2C(c3ccccc3)CC=CC2[C@H](c2cccc(Br)c2)N1Cc1ccccc1 (some centres not stated),100*,-1
CC1C(=O)N(Cc2cn(CC3CCCCC3)nn2)CCS(=O)(=O)N1Cc1ccc(-c2ccccc2)cc1 (configuration not stated),73*,0
CCOc1ccc(C(=O)N2CCCC3(C2)NC(=O)N(Cc2ccc(Cl)cc2)C3=O)cc1 (configuration not stated),-1,-7
CSc1ccc(NC(=O)N2CC3CC2CC3NC(=O)c2cccs2)cc1 (configuration not stated),6,-1
N#C/C(=C\c1ccc(-c2ccc(F)cc2F)o1)c1nn(CCO)c(N)c1C#N,1,2
SMILES,mHTT-CaM PPI inh,Pf apPOL inh
COc1ccc(N2CC(CNS(=O)(=O)c3ccc4c(c3)CCCC4)CC2=O)cc1 (configuration not stated),14,-6
Cc1ccc2ccc(C(Nc3ccccn3)c3ccccc3Cl)c(O)c2n1 (configuration not stated),64*,3
OC(COCc1ccccc1)CN1CCOCC1 (configuration not stated),-2,-3
CCOc1cccc2cc(C(N)=O)c(=Nc3ccc(OC)cc3)oc12,6,3
COc1ccc(/C=C2/C(=O)N(c3ccc(C(=O)O)cc3)N=C2C)cc1OC,3,-12
CCCC1CCC(C2=N/C(=C\c3ccccc3)C(=O)O2)CC1 (configuration not stated),-1,-2
CCNC(=O)c1cc2sc(Cl)cc2n1C,3,-6
Cc1ccc2cccc(OCc3ccccc3)c2n1,-6,10
COc1ccccc1CNC(=O)C1CCCN(c2nnc3ccc(C(F)(F)F)cn23)C1 (configuration not stated),9,-2
COc1cccc2c1NC(c1ccc(F)cc1)C1CC=CC21 (configuration not stated),79*,-2
COc1cc(/C=C2/C(=O)N(c3ccc(C(=O)O)cc3)N=C2C)c([N+](=O)[O-])cc1OC,6,100*
CCCC(=O)NC(c1ccc(Cl)cc1Cl)c1cc([N+](=O)[O-])c2cccnc2c1O (configuration not stated),99*,-3
CCOCCCNC(=O)C1CCN(c2nccnc2Oc2cccc(C)c2)CC1,7,-2
COc1cc(O)c(C(CCN2CCCCC2)c2ccc3c(c2)OCO3)c(OC)c1 (configuration not stated),33,-5
COc1ccc(-c2oncc2-c2ccc3c(c2)OCCO3)c(O)c1,10,1
O=C(Nc1nnc(-c2ccsc2)o1)c1ccccn1,100*,-181
O=C(c1cccc(Cl)c1)N1CCC(=O)N([C@H](COCc2cccc(Cl)c2)Cc2ccccc2)CC1,100*,-6
O=C(c1ccc(I)cc1)N1CCN(c2ccc(F)cc2)CC1,6,-2
CC1CCN(C(=O)c2ccc(OCC3CCN(C(=O)c4ccncc4)CC3)cc2)CC1,17,-2
CCN(CC)c1nc(C)nc2sc(C(=O)Nc3cc(OC)c(OC)c(OC)c3)c(C)c12,51*,-4
COc1ccccc1NC(=O)N1CCN(C)c2ccccc21,61*,0
COc1ccc(C2/C=C\CN(C(=O)c3ccc(C)cc3)[C@@H](C)C(=O)N2Cc2ccc(F)cc2)cc1 (some centres not stated),93*,-6
CCOc1c(O)ccc(/C=C2\C(=O)Nc3ccc(Br)cc32)c1[N+](=O)[O-],94*,-23
O=C(CSc1cn(Cc2ccc(Cl)cc2)c2ccccc12)N1CCCCC1,31,-3
Cc1ccc(S(=O)(=O)N(C)c2ccc(N)cc2)cc1,6,24
O=C(Nc1cccc(-c2nc3ccccc3o2)c1)c1ccccc1I,-4,-4
CCc1ccccc1NC(=O)COc1cc(C)nc(N2CCCCC2)n1,-9,-1

# Bioassay records (PubChem)
